UHRF1 binding – blocks human UHRF1 binding to methylated DNA. UHRF1 binding to methylated oligo, TR-FRET. actives 0.75% (n = 370,000). inhibition, % at 4.4 µM;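 further: UHRF1 SRA domain binding a hemimethylated CpG hairpin DNA probe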
Target sequence (Q96T88 whole entry, looked up, the tested form may be a part): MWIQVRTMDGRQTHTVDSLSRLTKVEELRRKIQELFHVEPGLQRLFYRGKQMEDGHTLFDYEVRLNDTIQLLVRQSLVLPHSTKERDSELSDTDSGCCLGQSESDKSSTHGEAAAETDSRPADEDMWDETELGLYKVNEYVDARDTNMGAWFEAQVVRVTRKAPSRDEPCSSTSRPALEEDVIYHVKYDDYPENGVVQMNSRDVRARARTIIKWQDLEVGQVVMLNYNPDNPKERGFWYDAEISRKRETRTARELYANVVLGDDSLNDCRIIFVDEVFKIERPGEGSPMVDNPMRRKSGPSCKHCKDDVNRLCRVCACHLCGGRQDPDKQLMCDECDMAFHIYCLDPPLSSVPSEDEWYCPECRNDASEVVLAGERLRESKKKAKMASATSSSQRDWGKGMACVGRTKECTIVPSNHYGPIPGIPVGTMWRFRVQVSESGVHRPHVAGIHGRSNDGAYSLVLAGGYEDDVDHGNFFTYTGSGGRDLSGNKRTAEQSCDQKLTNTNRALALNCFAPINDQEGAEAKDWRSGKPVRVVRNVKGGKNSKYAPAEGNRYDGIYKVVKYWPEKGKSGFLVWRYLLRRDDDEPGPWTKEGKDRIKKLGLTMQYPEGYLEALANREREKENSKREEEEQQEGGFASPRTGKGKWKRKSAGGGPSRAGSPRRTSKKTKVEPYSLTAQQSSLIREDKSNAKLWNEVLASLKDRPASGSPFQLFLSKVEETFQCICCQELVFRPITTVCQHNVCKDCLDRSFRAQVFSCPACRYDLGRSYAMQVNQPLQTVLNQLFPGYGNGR
LEDGF integ inh – blocks HIV-1 LEDGF/p75-dependent DNA integration; AID 743269; inhibition, % at 3.7 µM; actives 0.64% (n = 370,000); TR-FRET IN-LEDGF/p75 DNA integration, Eu/Cy5;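 active means inhibition above the screen-wide mean plus 3 SD, cut at about 13% in these data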;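 further: signal is the Cy5 over europium emission ratio at 671 and 618 nm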
PLC-beta3 inh – blocks human PLC-beta3 enzyme activity | inhibition, % at 12.2 µM | Purified PLC-beta3, fluorogenic substrate, fluorescence | actives 0.18% (n = 370,000) | Q01970; in the data active means inhibition above about 11%
PLC-gamma1 inh – blocks human PLC-gamma1 enzyme activity; purified PLC-gamma1, fluorogenic substrate, fluorescence; inhibition, % at 12.2 µM; actives 0.84% (n = 370,000); in the data active means inhibition above about 9.5%
MBD2 inh – inhibitors of human MBD2 binding to methylated oligonucleotide; TR-FRET; inhibition, % at 4.4 µM; actives 0.31% (n = 370,000); AID 686964; in the data active means inhibition above about 13%
UHRF1 ctr MBD2 – counter-screen for MBD2 inhibitors: human UHRF1 methylated DNA binding inhibitors. inhibition, % at 4.4 µM. actives 25% (n = 1,000). AID 720530. shares compounds with MBD2 inh. UHRF1 binding to methylated oligonucleotide, TR-FRET;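 further: UHRF1 SRA domain binding a labeled hemimethylated CpG hairpin DNA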
MBD2 confirm – confirmation of human MBD2-DBD methylated oligonucleotide binding inhibitors; actives 26% (n = 1,000); inhibition, % at 4.4 µM; shares compounds with MBD2 inh; TR-FRET MBD2-DBD binding to methylated oligonucleotide; AID 720531; in the data active means inhibition above about 14%
PLCgamma1 ctr – PLC-gamma1 inhibition, counter-screen for PLC-beta3 hits | shares compounds with PLC-gamma1 inh | purified PLC-gamma1, fluorogenic substrate, fluorescence | inhibition, % at 12.3 µM | actives 3.1% (n = 3,300); in the data active means inhibition above about 9.5%
PLCbeta3 conf – confirmation of human PLC-beta3 inhibitors; actives 1% (n = 3,300); inhibition, % at 12.3 µM; shares compounds with PLC-gamma1 inh; purified PLC-beta3, fluorogenic substrate fluorescence; AID 743261; in the data active means inhibition above about 11%
Each line names hits and unclear results; the compound was inactive in the other large screens (follow-up assays come after a bar, where shown). This is a sample that favours compounds with a hit; in the whole collection about 2.3% have one here. Unless noted, no stated cut-off is given here; in the data, active means inhibition above about 21%; inactive means the rest.

COc1ccc(NC(=O)c2noc3c2CCC3)cc1	UHRF1 binding 31, MBD2 inh 13 | UHRF1 ctr MBD2 inactive | MBD2 confirm inactive
Cc1ccccc1CN1C(=O)CSCC1(C)C(=O)NCc1ccccc1 (configuration not stated)	none
COc1ccc(OC)c(/C(O)=C/C(=O)C(=O)Nc2ccccc2OC)c1	MBD2 inh 15 | UHRF1 ctr MBD2 inactive | MBD2 confirm inactive
Cn1nc(-c2ccccn2)nc2c(=O)n(C)c(=O)nc1-2	PLC-gamma1 inh 50.9, MBD2 inh 14.4 | UHRF1 ctr MBD2 inactive | MBD2 confirm inactive | PLCgamma1 ctr 32.5 | PLCbeta3 conf inactive
CCOC(=O)Cn1cc(CN2CCS(=O)(=O)N(Cc3ccc(OC)cc3)C(C(=O)OC)C2)nn1 (configuration not stated)	none
CCN(CC)CCCNc1nc2cc(OC)c(OC)cc2c2nc(-c3ccccc3)nn12	UHRF1 binding 35.3, MBD2 inh 34.9 | UHRF1 ctr MBD2 56.1 | MBD2 confirm 57.0
O=C(Cc1cccs1)NC1CCCCN(Cc2cccc(Cl)c2)C1=O (configuration not stated)	none
O=C1N[C@@H](Cc2ccccc2)COC(=O)[C@@H](Cc2ccc(F)cc2)CC/C=C/C[C@H]1CC(=O)N(CCO)Cc1ccccc1	MBD2 inh 15.4 | UHRF1 ctr MBD2 inactive | MBD2 confirm inactive
O=S1(=O)CC2c3ccccc3CN2CN1Cc1ccccc1 (configuration not stated)	none
CN(Cc1ccc(Cl)cc1)C(=O)c1ccc(S(=O)(=O)NCc2ccco2)cc1	MBD2 inh 36.9 | UHRF1 ctr MBD2 inactive | MBD2 confirm inactive
Cc1cc(C(=O)NP(=O)(N2CCOCC2)N2CCOCC2)c(C)n1-c1ccc(N(C)C)cc1	none
CN(Cc1ccccc1)C(=O)OCc1cn(Cc2cc(F)ccc2F)nn1	none
CC1CN(S(=O)(=O)c2ccc(C(=O)Nc3nccs3)cc2)CC(C)O1 (configuration not stated)	none
CCOC(=O)c1ccc(NC(=O)Cn2nnc3ccccc32)cc1	none
C#CCOCCOCCOCCNc1nc(N2CCN(C(=O)[C@H](CCCCN)n3cc([C@@H](N)C(C)CC)nn3)CC2)nc(N2CCN(C(=O)[C@H](CCCCN)n3cc([C@@H](N)C(C)CC)nn3)CC2)n1 (some centres not stated)	PLC-gamma1 inh 10.3, MBD2 inh 15.7 | UHRF1 ctr MBD2 inactive | MBD2 confirm inactive | PLCgamma1 ctr inactive | PLCbeta3 conf inactive
COc1ccc(Cn2cc(CN3[C@H](Cc4ccccc4)COc4cc(Br)ccc4S3(=O)=O)nn2)cc1	none
COC(=O)[C@H](CC(C)C)N(Cc1cn(Cc2ccc(C)cc2)nn1)S(=O)(=O)c1ccccc1Br	MBD2 inh 18 | UHRF1 ctr MBD2 inactive | MBD2 confirm inactive
CCN(CC)CCCNc1nc2cc(OC)c(OC)cc2c2nc(-c3cccnc3)nn12	UHRF1 binding 68.2, MBD2 inh 69.1 | UHRF1 ctr MBD2 81.2 | MBD2 confirm 77.9
O=c1cc(CSc2nnc(NC3CCCCC3)s2)nc2sccn12	none
CCOC(=O)c1cc(-c2ccc(N3CCOCC3)cc2)nn1-c1ccccc1C(=O)O	MBD2 inh 22.7 | UHRF1 ctr MBD2 26.7 | MBD2 confirm 26.6
Cc1ccc(C)c(S(=O)(=O)N2CCCOC2CNC(=O)C(=O)NCCc2ccco2)c1 (configuration not stated)	MBD2 inh 15 | UHRF1 ctr MBD2 inactive | MBD2 confirm inactive
Cc1cc(C(=O)NCc2cccs2)ccc1[N+](=O)[O-]	none
CCOC(=O)N1CCN(C(=O)c2ccc(C#CC3(O)CCCCC3)cc2)CC1	UHRF1 binding 26, MBD2 inh 15 | UHRF1 ctr MBD2 inactive | MBD2 confirm inactive
COc1ccc(-c2cc(-c3ccccc3)c(C#N)c(=S)[nH]2)cc1	MBD2 inh 21.1 | UHRF1 ctr MBD2 inactive | MBD2 confirm inactive
O=C1N(Cc2ccccc2)c2ccccc2C12CCCc1sc(CCc3ccccc3)nc12 (configuration not stated)	none
O=C(O)CCc1ccc(-c2cccs2)n1CC(=O)Nc1ccccc1C(F)(F)F	MBD2 inh 28 | UHRF1 ctr MBD2 inactive | MBD2 confirm inactive
O=C(c1cc(COc2ccc(F)cc2F)on1)N1CCCC(c2ccccc2)C1 (configuration not stated)	UHRF1 binding 24.6, MBD2 inh 14.9 | UHRF1 ctr MBD2 inactive | MBD2 confirm inactive
COCCCn1cc(CN2CC(N3CCN(C)CC3)CS2(=O)=O)nn1 (configuration not stated)	MBD2 inh 13 | UHRF1 ctr MBD2 inactive | MBD2 confirm inactive
Cc1nnc(NC(=O)c2ccncc2)s1	none
COc1cc(N=C2C(=O)N3CCCc4cccc2c43)cc(OC)c1	none
Cc1ccc(-c2nn(-c3ccccc3)cc2/C=C/C(=O)Nc2nccs2)cc1	none
CCOc1ccc(C(=O)N2CCN(CC(=O)N3CCCC3)CC2)cc1OCC	UHRF1 binding 22, MBD2 inh 16 | UHRF1 ctr MBD2 inactive | MBD2 confirm inactive
COc1cc(NC(=O)c2ccccn2)ccc1NC(=O)c1ccccc1Cl	none
O=C(N/N=C/C=C/c1ccccc1)c1cc(C2CC2)[nH]n1	MBD2 inh 20.6 | UHRF1 ctr MBD2 inactive | MBD2 confirm inactive
CC(=O)Nc1ccc(C(CCCc2ccccc2)C2=CCCCC2)cc1 (configuration not stated)	none
